The values below come from PubChem BioAssay AID2501 (Southern Research Specialized Biocontainment Screening …, 2010).

Screen size: about 2,200 compounds; about 1,200 (55%) were called active. The limit is not given here; nearly all actives have IC50 up to about 92 µM. The set was probably picked from earlier hits. The list shows a part of the results.

The nature of the test: counter assay for TAg ATPase ADP read-out – biochemical, ADP-Hunter, fluorescence, counter-screen (AID 2501).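 Also: purified T antigen ATPase.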 The following applies: series mostly up to 100 µM. For orientation: The purpose of a counterscreen is to sort out artefacts and off-target activity.
Take `CCS(=O)(=O)N1CCC(C(=O)NCCN2CCOCC2)CC1`: the IC50 (as a rule, the concentration that inhibits the measured activity by half) is “inactive”. For `COc1ccc(C(=O)/C=C(\C)Nc2ccc(NC(C)=O)cc2)cc1`, the IC50 is 17.8 µM (active). `Cc1ccc(/C=N/n2c(-c3ccco3)n[nH]c2=S)cc1`: the IC50 is 16.5 µM (active). Consider `O=C(Nc1ccc(O)cc1)c1ccc2c(c1)C(=O)N(N1C(=O)c3ccccc3C1=O)C2=O`, for which the IC50 is 6.05 µM (active).

As for `CC(/C=C/c1ccc(O)cc1)=N/O`, the IC50 is 3.08 µM (active). As for `Cc1ccc(N=c2oc3cc(O)ccc3cc2C(N)=O)cc1`, the IC50 was 17.1 µM (active). For the molecule `O=C(Nc1ccc2[nH]c(=O)[nH]c2c1)c1cccc([N+](=O)[O-])c1`, the IC50 entry was “inactive”. For `O=c1nc2s/c(=C\c3ccco3)c(=O)n2nc1Cc1ccc(F)cc1`, the IC50 result is “inactive”. For the molecule `O=C1COc2ccc(C(=O)COC(=O)/C=C/c3ccc(Br)o3)cc2N1`, the IC50 result was “inactive”. Consider `Cc1ccsc1/C=N/n1c(-c2cccnc2)n[nH]c1=S`, for which the half-inhibitory concentration (IC50) was 25 µM (active). In the case of `O=C(O)/C=C/c1ccc(O)c(O)c1` it was 6.76 µM (active); in that of `C/C(=N/OC(=O)C1CC1)c1cc(-c2ccc(Cl)cc2)no1`, “inactive”. For the molecule `O=C1/C(=C\c2ccc(O)c(O)c2)N=C2CCCCCN12`, the IC50 was 4.83 µM (active). `Nc1c(C(=O)NC2CC2)sc2nc3c(c(-c4ccco4)c12)CC/C3=C/c1ccco1`: the IC50 result is “inactive”. In the case of `CCOC(=O)N1CCN(c2cc(NCCC(=O)O)c3c4c(onc24)-c2ccccc2C3=O)CC1` it was 8.63 µM (active); in that of `C[C@@H]1NC(=O)[C@H](CCC(N)=O)NC(=O)c2cc([N+](=O)[O-])cc(I)c2NCC[C@@H](C(N)=O)NC1=O`, “inactive”.

As to `COc1cc(/C=C/C(=O)OCC(=O)Nc2ccc(S(N)(=O)=O)cc2)ccc1O`, the IC50 is 12.2 µM (active).

`O=c1c2cc(N3CCOCC3)ccc2[nH]c(=S)n1Cc1ccco1`: the IC50 result was “inactive”. For `N#CCn1c(CCl)nc2ccccc2c1=O`, the IC50 result is “inactive”. Turning to `O=C(O)Cc1c[nH]c2cccc(O)c12`, the IC50 is 34.4 µM (active).

Take `COc1cc(-c2nnc(SCc3cc(=O)oc4cc(O)c(O)cc34)o2)cc(OC)c1OC`: the IC50 was 11.6 µM (active). With `O=C(Nc1ccc(O)cc1)c1ccc2c(c1)C(=O)N(Cc1ccco1)C2=O`, the IC50 is 8.35 µM (active). For the molecule `O=c1cc(-c2ccc(O)cc2)oc2cc(O)c(C3OC(CO)C(O)C(O)C3O)c(O)c12` (stereo not given), the IC50 is 18.6 µM (active). For `Cc1cc(-c2nnc(SCc3ccccn3)o2)no1`, the IC50 entry was “inactive”. In the case of `CCN(CC)c1ccc(/C=N/N2CCOCC2)cc1`, the IC50 was 4.08 µM (active). For the molecule `Cc1cc(-c2ccc(N=Nc3c(S(=O)(=O)O)cc4cc(S(=O)(=O)O)cc(N)c4c3O)c(C)c2)ccc1N=Nc1c(S(=O)(=O)O)cc2cc(S(=O)(=O)O)cc(N)c2c1O`, the IC50 was 11.5 µM (active).

Take `Oc1ccc(-c2cn3ccccc3n2)cc1`: the IC50 is 3.69 µM (active). Under `Cc1ccc(C2C=NN(c3ccccc3)C2=O)cc1` (stereo not given) stands 12.2 µM (active). As for `CSC1=NS(=O)(=O)c2c(C)nn(C)c2S1`, the IC50 entry is “inactive”. `Cc1cccc(C(=O)Nc2ccc(C(=O)N/N=C/c3ccc4c(c3)OCO4)cc2)c1`: the IC50 entry is “inactive”. For `Cc1ccc(C2=NC(=O)/C(=C/c3cc(O)c(O)c(Br)c3)S2)cc1`, the IC50 is 11 µM (active). Take `O=C(OCn1nnc2ccccc2c1=O)c1ccc(O)cc1`: the IC50 entry was “inactive”. In the case of `CC12CCC(C/C1=N/O)C2(C)C` (stereo not given) it was “inactive”. As for `CN(C)c1ccc(NC2=C([N+](=O)[O-])CS(=O)(=O)C2)cc1`, the IC50 was 3.14 µM (active).

Consider `NNc1nc(-c2ccccc2)nc(-c2ccccc2)c1Br`, for which the IC50 entry was “inactive”. As for `N#CC1=C(N)n2c(s/c(=C\c3ccco3)c2=O)=C(C#N)C1c1ccco1` (stereo not given), the IC50 entry was “inactive”.

For `O=C(N/N=C/c1ccc(O)cc1)c1csc2ccccc12`, the IC50 is 4.27 µM (active). As to `COc1cc(-c2nc3cccc(C)n3c2NCC2CCCO2)ccc1O` (stereo not given), the IC50 is 41.9 µM (active). For the molecule `CN(C(=O)c1ccccc1C(=O)OCC(=O)NCc1cccs1)C1CCCCC1`, the IC50 is 44.1 µM (active). `Cc1cccc(C(=O)NCC(=O)OCC(=O)c2ccc(Cl)s2)c1`: the IC50 result was “inactive”. Under `CCc1cc(N2CCOCC2)cc2c1[nH]c1ccccc12` stands 6.15 µM (active); under `O=C(NCC1CCCO1)c1ccc2c(c1)N(Cc1ccc(F)cc1)CCS2` (stereo not given), “inactive”; under `Oc1cc(O)cc(/C=C/c2ccc(O)c(O)c2)c1`, “inactive”. In the case of `CCCCOC1(c2ccccc2)NC(=S)NN=C1c1ccccc1` (stereo not given), the IC50 is 4.2 µM (active). In the case of `COc1ccc2[nH]c(=O)c(CNc3ccccc3OC)cc2c1` it was “inactive”; in that of `N#C/C(=C/c1ccc(O)c(O)c1)c1nc2ccccc2[nH]1`, 5.71 µM (active).

On to `CCOc1cc(S(=O)(=O)n2nc(C)cc2C)ccc1Br`, for which the IC50 result was “inactive”.

As for `C/C(CCc1ccccc1)=N\NC(=S)NCCc1ccccc1`, the IC50 result was “inactive”. On to `N#C/C(=C\c1ccc(N2CCOCC2)o1)C(=O)Nc1ccc(O)cc1`, for which the IC50 was 1.66 µM (active). `CCCCC1(C)OC(=O)C(=Cc2ccc(-c3ccc(Cl)c(C(=O)O)c3)o2)C(=O)O1` (stereo not given): the IC50 entry is “inactive”. `N#Cc1c(-c2ccco2)cc(-c2ccccc2)[nH]c1=O`: the IC50 result is “inactive”. In the case of `O=C(c1ccccc1)N1CCN(c2ccc(NCc3ccc4c(c3)OCO4)cc2)CC1`, the IC50 is 5.7 µM (active). For the molecule `CN(CCc1cn[nH]c1)Cc1nc(Cc2ccccc2F)no1`, the IC50 result is “inactive”. Regarding `O=C1CSC(=S)N1/N=C/c1ccc(O)c([N+](=O)[O-])c1`, the IC50 entry is “inactive”. Turning to `CC[C@H](C)[C@H](NC(=O)c1ccccc1)C(=O)Nc1ccc(S(=O)(=O)Nc2cc(C)nc(C)n2)cc1`, the IC50 entry was “inactive”.

In the case of `CCOC(=O)C1CCN(c2ncnc3c2nnn3Cc2ccccc2Cl)CC1`, the IC50 entry is “inactive”. Under `COCc1ccc(C(=O)N2CCCC(CCC(=O)NCc3ccccc3F)C2)o1` (stereo not given) stands “inactive”; under `O=C1NN(c2ccccc2)C(=O)/C1=C/c1ccc(-c2cccc(C(=O)O)c2)o1`, 14.1 µM (active); under `COc1cc(C(=O)N/N=C(\C)Cn2nc([N+](=O)[O-])cc2C)ccc1O`, 16.1 µM (active). Under `COc1ccccc1N1C(=O)C=C(Sc2nc(C)cc(C)n2)C1=O` stands “inactive”; under `O=[N+]([O-])c1ccc2c(c1N1CCCCC1)=NC1(CCCCC1)[N+]=2[O-]`, “inactive”. Take `CN(C)c1ccc(NC(=O)CSc2nnc(-c3ccco3)c(-c3ccco3)n2)cc1`: the IC50 is 6.24 µM (active).

As to `CCOC(=O)c1ccc(CSc2nnc(-c3ccncc3)n2N)cc1`, the IC50 result is “inactive”. `COc1cc2c(cc1OC)C[N+](C)(C)CC2`: the IC50 was 72.6 µM (active). In the case of `COc1cccc(CN2CCNC(=O)C2CC(=O)NCc2cn3ccccc3n2)c1OC` (stereo not given) it was “inactive”. Regarding `COc1cc(/C=N/NC(=O)C(=O)NCC2CCCO2)ccc1O` (stereo not given), the IC50 was 4.13 µM (active). With `CCCOc1ccc(C(=O)N2CC3(CC(c4cccc(NC(=O)[C@@H]5CCC(=O)N5)c4)=NO3)C[C@H]2C(=O)NC2(C(N)=O)CC2)cc1` (stereo not given in full), the IC50 result is “inactive”. For the molecule `COc1cc(OC)c2c(c1O)OC(c1ccccc1)CC2=O` (stereo not given), the IC50 entry was “inactive”. For `CCNc1ccc(N=Nc2c(C)n(C)n(-c3ccccc3)c2=O)cc1`, the IC50 was 3.42 µM (active).

In the case of `Oc1ccc(N2CCN(C(c3ccccn3)c3nnnn3C3CCCC3)CC2)cc1` (stereo not given), the IC50 was 3.68 µM (active).

As to `O=C(c1cccs1)N1CCN(C(=O)C2CCCO2)CC1` (stereo not given), the IC50 entry is “inactive”. `COc1ccc2c(c1OC)C(=O)N(c1ccc(O)cc1)C2`: the IC50 was 2.39 µM (active). For `COc1cc(SC#N)ccc1N=Cc1c(C)[nH]n(-c2cccc3ccccc23)c1=O`, the IC50 result is “inactive”. For the molecule `Cc1ccc(S(=O)(=O)Nc2cc(NC(=O)CN3CCOCC3)ccc2Cl)cc1`, the IC50 result was “inactive”. As to `COc1ccc(Cc2nc3ccccc3n2CC(=O)N/N=C/c2ccc(O)cc2)cc1OC`, the IC50 is 4.33 µM (active). In the case of `O=C(NCc1ccco1)/C(=C/c1ccc(C(F)(F)F)cc1)c1nc2ccccc2[nH]1` it was “inactive”. For `COc1cc(O)c(C(C)=O)c(CC(=O)O)c1`, the IC50 result is “inactive”. `COc1ccc(OC)c(C2CC(=O)N3CN(c4cccc(Cl)c4C)CSC3=C2C#N)c1` (stereo not given): the IC50 entry was “inactive”. As for `CC(=O)N1c2c(cc(Br)cc2S(=O)(=O)N2CCCCC2)CC1C` (stereo not given), the IC50 entry was “inactive”. In the case of `O=[N+]([O-])c1cccc(S(=O)(=O)N/N=C/c2ccc(O)cc2)c1` it was 5.86 µM (active); in that of `CC1CCCN(Cc2nc(Cc3ccccc3Cl)no2)C1` (stereo not given), “inactive”. As to `N#C/C(=C\c1ccc(O)c(O)c1)C(=O)Nc1cccc2ncccc12`, the IC50 is 4.88 µM (active). Under `Cc1ccc2cc3c(N)[nH]nc3nc2c1` stands 6.56 µM (active); under `COc1ccc(NC(=O)N2CCCC(C(=O)Nc3cccc(C)c3C)C2)cc1` (stereo not given), “inactive”. Under `Cc1sc2nc(CSc3ccc([N+](=O)[O-])cc3)[nH]c(=O)c2c1C` stands “inactive”; under `Cc1cc([N+](=O)[O-])nn1CC(=O)NCc1ccccc1`, “inactive”.

Consider `COc1ccc(Cl)cc1NC(=S)N1CCC(c2ccc(C)cc2)C1` (stereo not given), for which the IC50 result was “inactive”. As to `COc1ccc(C2CC(=O)N3CN(c4ccccc4F)CSC3=C2C#N)cc1OC` (stereo not given), the IC50 entry was “inactive”. `COc1cc(/C=C2\SC(c3ccc(C)cc3)=NC2=O)cc(OC)c1O`: the IC50 was 2.62 µM (active). Turning to `Oc1ccc(C=Nc2ccc(N3CCOCC3)cc2)c(O)c1`, the IC50 is 2.33 µM (active). In the case of `COc1cc(/C=N/NC(=O)CNC(=O)c2ccco2)ccc1O` it was 2.71 µM (active); in that of `Cc1[nH]c2ccccc2c1-c1csc(NC(=O)CSCC(=O)O)n1`, 14.6 µM (active). Consider `C=CCOc1ccccc1CNc1ccc2[nH]c(=O)[nH]c2c1`, for which the IC50 is 5.14 µM (active). Take `N#CC(C#N)=C(N)/C(C#N)=C/c1cc(O)c(O)c(O)c1`: the IC50 is 13.6 µM (active). `O=C(COc1ccccc1[N+](=O)[O-])N/N=C/c1ccc(O)cc1`: the IC50 was 6.73 µM (active).
